# Laboratory results as given in ChEMBL document CHEMBL4513216, “Probing the Open Global Health Chemical Diversity Library for Multistage-Active Starting Points for Next-Generation Antimalarials” (ACS Infect Dis, 2020).
# The whole screen tested about 65,000 compounds, of which about 2,100 (3.2%) showed an effect of 50% or more. The median lay at about -52%. The sample holds strong results, similar compounds and a random draw of the others, so the mix is not that of the screen.
# Tested on: Plasmodium falciparum
# Experiment: Screen against P. falciparum Asexual Blood Stage (ABS), at 5uM
# Format: functional, Dd2
# Settings: tested at 5 uM
row,SMILES,INHIBITION [%]
1,Cc1nn(CC(C)C)c(N(C)C)c1CNCc1cccc2c1OCO2,29.4
2,Cc1cc(C2CCCN2C(=O)CN2C(=O)OC(C)(C)C2=O)on1 (centres undefined),-28.9
3,CC(C)COCC1CN(Cc2ccc3c(c2)OCO3)Cc2ncn(C)c21 (centres undefined),38.7
4,c1ncc(Nc2nccc(C3CCCCN3CC3CCCCC3)n2)cn1 (centres undefined),52
5,CN1CC[C@H]2[C@H](C[C@@H](Cn3cncn3)N2c2nccs2)C1,-37.1
6,CC1CCCN(S(=O)(=O)NCCNC(=O)c2ncccc2O)C1 (centres undefined),-122
7,O=C1CC[C@H]2[C@H](CCN2C(=O)C2CCOC2)N1Cc1ccncc1 (some centres undefined),-87.6
8,c1ccc(C[C@H]2CN(Cc3nccs3)CC[C@H]2OCC2CC2)cc1,40.9
9,Cc1ccc(NC2CCN(C(=O)c3cccc4[nH]ncc34)CC2)nn1,-12.4
10,CNC(=O)c1cn2cc(-c3cccc(Cl)c3)n(CC3CC3)c(=O)c2n1,19.5
11,Fc1cccc(-c2nnn3c2COC(CNCc2ccsc2)C3)c1 (centres undefined),-82.8
12,O=C(c1cscn1)N1CCc2c(COCC3CC3)cncc2C1,-54.8
13,CCOCC(=O)N1C[C@@H]2CC[C@H](Oc3ccccc3)[C@@H]2C1,-68.1
14,COc1ccccc1N1CCC(CNCc2c(C)nn(C)c2OC)C1 (centres undefined),53.5
15,COc1ccc(CNc2c(N3CCN(C(C)=O)CC3)c(=O)c2=O)cc1,-16.8
16,CN1CCN(C(=O)c2nc3c(o2)CN(C(=O)c2cccnc2)C3)CC1,-0.0268
17,CC(C)(CNC(=O)C(C)(C)c1ccccc1F)C(N)=O,-83
18,CCn1nc2c(cc1=O)CN(Cc1nc(CCOC)no1)CC2,-151
19,Cc1nc(CC(=O)N2CCn3c(nnc3C(C)C)C2)cs1,51.5
20,N#CCCN(CCC#N)Cc1ccc(Br)c2cccnc12,-103.4
21,CC(C)(C)n1ncc(NCc2ccccc2)c(Cl)c1=O,-43.4
22,Cc1cc(Oc2ccccc2C)nc(C2CCCN2)n1 (centres undefined),25.4
23,CCc1ccc(CN2CCc3c(nnn3C)C2COC)cc1 (centres undefined),-44.1
24,CCn1ncc2c1CCCC2NCc1cccc2c1OCCO2 (centres undefined),-36
25,NC(=O)C1(Cc2ccc(-c3ccccc3)cc2)CCCNC1 (centres undefined),61.1

row,SMILES,INHIBITION [%]
1,CCn1cc(CN2CCC(c3[nH]ncc3S(C)(=O)=O)C2)cn1 (centres undefined),-44
2,COCCN1CCCC12CCN(Cc1cncn1C)CC2,-12.2
3,CC(C)(N)C(=O)N1CCC(c2nccnc2Oc2ccccc2F)CC1,-4.82
4,Cc1ccc(S(=O)(=O)N2CCC(S(=O)(=O)c3nncn3C)CC2)cc1C,-31.9
5,CO[C@H]1CCN(Cc2ccoc2)C[C@@H]1Cc1ccccc1,67.3
6,Cc1cccc(CN2CCOC(C)(C(=O)N3CCOCC3)C2)n1 (centres undefined),-28.9
7,CNC(=O)C1CCN(C(=O)CCn2cccn2)CC1,-104
8,COc1ccc(CCC2CCCCN2)cc1OC (centres undefined),-112
9,CCC(NC(N)=O)c1ccccc1OCC(=O)N1CCCC1 (centres undefined),-37.9
10,COCc1ccc(C(=O)N2CCC(c3cc4nccnc4[nH]3)CC2)cc1,-69.8
11,OC1(CNCc2ccc(F)c(C(F)(F)F)c2)CCSCC1,56.4
12,Cn1cc(C(=O)N2CCCC(c3cnccn3)C2)cn1 (centres undefined),-55.6
13,O=C(O)c1cc(-c2ccncc2F)cc(S(=O)(=O)N2CCCCCC2)c1,-154
14,N#Cc1ccccc1CN1C[C@@H]2CC[C@H]1CN(C(=O)c1cccnc1)C2,-15.6
15,O=C(NCCc1ccccn1)[C@@H]1CC[C@@H]2[C@@H](CCN2Cc2ccoc2)O1,-60.9
16,Cc1nc(C2CCCN2CC(=O)NCCOc2ccccc2)no1 (centres undefined),-62.7
17,CCN1CCN(S(=O)(=O)c2cc(C)c(C)cc2Br)CC1,28.4
18,O=S(=O)(c1ccccc1)N1CCC2(CCCN2Cc2ccccc2Cl)C1 (centres undefined),-129
19,Cc1nn(C)c(C)c1C1CCCN1Cc1cccc(OCC(N)=O)c1 (centres undefined),-22.6
20,COc1ccc(CN(C)[C@@H]2COC[C@H]2c2ccc(F)cc2)c(OC)c1,9.39
21,O=C1CCCN1CC1CN(CC2CCOCC2)Cc2nccn2C1 (centres undefined),-87
22,CCN1CCCC(O)(CN(C)Cc2ccccc2F)C1 (centres undefined),57.5
23,Fc1cccc(NCc2ncc[nH]2)c1,-155
24,COc1ccc(CN2CCCN(C(=O)C(C)n3ccnc3)CC2)cc1 (centres undefined),63.1
25,COCC1CC2(CCN(Cc3ccoc3)CC2)CN1Cc1ccccn1 (centres undefined),57.2

row,SMILES,INHIBITION [%]
1,Cc1n[nH]c(C)c1-c1cc(-c2ccc[nH]2)nc(N)c1C#N,-185
2,Cc1cc2ccccc2n1CCC(=O)N1CCCC(O)(CN(C)C)CC1 (centres undefined),55.2
3,CC(=O)NCC(=O)Nc1cc(C)n(-c2ccc(Cl)cc2Cl)n1,-97
4,Cc1ccccc1C1(C(=O)NCCN2CCCCC2C)CCOCC1 (centres undefined),28.2
5,c1ccc(-c2ncc(CN3CCCCC3CCn3cccn3)cn2)nc1 (centres undefined),51
6,COCc1cn(C2CCN(CCC(C)c3ccccc3)CC2)nn1 (centres undefined),-46.3
7,CC(C)(C)c1cc(CN2C[C@@H]3CC[C@H]2CN(Cc2cscn2)C3)n[nH]1,20.1
8,Cc1nc(CN2CCc3nc(N4CCCC4)nc(NC(C)C)c3C2)cs1,57.3
9,Cc1nc(CCCNC(=O)Nc2ccc(F)cc2F)n[nH]1,-12.9
10,O=c1oc2ccccc2n1CCCN1CCCC1c1ccc(O)cc1 (centres undefined),54.1
11,CC1CN(Cc2cccnc2)CCN1c1ccc2nncn2n1 (centres undefined),10.1
12,COc1cccc(CC(=O)N2CCC3(CC2)OCCCC3O)c1OC (centres undefined),-112
13,COc1ccsc1C(=O)NC1CCN(c2cccc(F)c2)CC1,27.7
14,CCOC(=O)[C@]12CCCN(Cc3cccs3)C[C@H]1CN(C(C)C)C2,9.63
15,COCCN1CCOCC12CCN(c1nccs1)CC2,-151
16,CN(C)Cc1cn(CC2CCCN(c3nccc4occc34)C2)nn1 (centres undefined),60.5
17,CCC(CNC(=O)c1cncc(Br)c1)N1CCc2ccccc2C1 (centres undefined),66.9
18,CC(C)c1nc(CN(C)C2CCN(CCNS(C)(=O)=O)C2)no1 (centres undefined),-20.9
19,COc1ccc(C2CCCCCN2S(C)(=O)=O)cc1 (centres undefined),-92.8
20,Cc1nccn1-c1cccc(C2CCCN(C3CCCC3)C2)n1 (centres undefined),1.22
21,O=C(CN1CCC(C(=O)c2cc(F)ccc2F)CC1)NC1CCCC1,-63.8
22,Cc1cccnc1CN1CCN(C(=O)c2cnn(C(C)C)c2)CC1,-15.2
23,Cn1cc(CNCC(c2ccc(Cl)cc2)n2cccn2)cn1 (centres undefined),18.1
24,CSCc1ccc(CNC2CCCN(c3ccc(C)nn3)C2)o1 (centres undefined),-38.5
